Shown are actives, neighbours in structure and some others; about 2.2% of the full set was active somewhere.
PLC-gamma1 inh – PLC-gamma1 (human) inhibition, primary screen; P19174; purified PLC-gamma1, fluorogenic substrate, fluorescence; inhibition, % at 12.2 µM; actives 0.84% (n = 370,000); AID 720700; in the data active means inhibition above about 9.5%
FAS-TE inh – FAS thioesterase (human) inhibition | P49327 | AID 602261 | recombinant FAS-TE, OMFH fluorogenic substrate, fluorescence endpoint | actives 0.67% (n = 360,000) | inhibition, % at 15 µM;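 active means compounds whose normalised, plate-corrected inhibition of enzyme fluorescence in the single-dose primary screen is 50% or more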;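 further: 0% = DMSO with enzyme and 100% = substrate without enzyme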
PLCb3 inh – PLC-beta3 (human) inhibition, primary screen | AID 720704 | Q01970 | inhibition, % at 12.2 µM | Purified PLC-beta3, fluorogenic substrate, fluorescence | actives 0.18% (n = 370,000);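 further: 0% = median of compound wells on plate and 100% = full blocker control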
Cardio protect – protects H9c2 cardiomyocytes from peroxide injury | protection from H2O2 cell death, % at 20 µM | actives 0.63% (n = 360,000) | H2O2 injury protection, ATPLite, 2 h;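 active means compounds giving at least 50% protection of heart cells from peroxide-induced death in the single-dose screen, raw or plate-pattern-corrected value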;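 further: 0% = DMSO wells with peroxide and 100% = DMSO wells without peroxide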
PLCg1 ctr – counter-screen for PLC-beta3 inhibitors: inhibitors of human PLC-gamma1; actives 3.1% (n = 3,300); purified PLC-gamma1, fluorogenic substrate, fluorescence; inhibition, % at 12.3 µM; shares compounds with PLC-gamma1 inh; AID 743258; in the data active means inhibition above about 9.5%
PLCbeta3 conf – human PLC-beta3 inhibition, confirmation; AID 743261; inhibition, % at 12.3 µM; actives 1% (n = 3,300); shares compounds with PLC-gamma1 inh; purified PLC-beta3, fluorogenic substrate fluorescence
Active calls of the source: *; . = no result given. Unless noted, no stated cut-off is given here; in the data, active means inhibition above about 11%; inactive means the rest.

SMILES	PLC-gamma1 inh	FAS-TE inh	PLCb3 inh	Cardio protect	PLCg1 ctr	PLCbeta3 conf
Cc1ccc(NC(=O)C2CCCC2)c(Br)c1	0.7	-2.6	-0.4	-1.4	.	.
Cn1c(=O)[nH]c(=O)c2c1ncn2CCN1CCOCC1	4.9	-2.6	11.4*	-4.9	-3.6	-4.3
NC(Cc1ccc(O)cc1)C(=O)NN=Cc1ccccc1O (stereo unspecified)	-33.8	.	-43.1	.	.	.
Clc1nc(N2CCOCC2)ncc1Br	11.9*	-8.3	-4.5	-2.5	-7.5	1.2
CCCCCCCCCc1conc1C(=O)/C=C/c1oc2c(c1C)CCC(C)C2 (stereo unspecified)	1.0	.	-2.8	.	.	.
CCCCNC(=O)C[C@@H]1C(=O)N2CCCC3=C2[C@@]1(C(=O)OCC)CCC3	-1.0	.	1.7	.	.	.
COc1ccccc1CNC(=O)[C@H](C)NC(=O)C1CCN(C(=O)[C@H](CCSC)NC(=O)OC(C)(C)C)CC1	2.0	-5.9	5.8	-0.9	.	.
O=S(=O)(c1cccs1)N1CCC(CO)(Cc2ccc(Cl)cc2)CC1	10.0*	18.5	-0.1	-12.4	-1.0	0.0
COc1c(Cl)cc(Br)c(OC)c1C(=O)NC(=O)Nc1nc(C)cc(C)n1	10.8*	2.2	0.8	5.1	-1.8	-0.8
O=C(Cc1ccccc1)Nc1ncnc2c1C(c1ccccc1)c1c(ccc3ccccc13)O2 (stereo unspecified)	-3.8	42.6	-1.6	10.5	.	.
Cc1cccc(-c2nn(-c3ccccc3)cc2C(=O)Nc2cccc(S(=O)(=O)NC3=NCCC3)c2)c1	10.7*	7.3	1.5	9.0	-5.9	-3.0
CC(C)CN(C(=O)COC(=O)Cc1n[nH]c(=O)c2ccccc12)C1CCS(=O)(=O)C1 (stereo unspecified)	11.6*	-4.0	1.6	3.1	-7.2	-1.5
Cc1cccc(CCNC(=O)CCS(=O)(=O)c2ccc(Br)cc2)c1	1.7	6.4	3.9	12.7	.	.
CCC(OC(=O)C(NC(=O)c1ccccc1)c1ccccc1)C(=O)Nc1cc(C)on1 (stereo unspecified)	12.4*	-1.0	-0.2	5.8	-7.7	-10.2
Cn1c(=O)oc2cc(S(=O)(=O)N3CCN(c4cccc(C(F)(F)F)c4)CC3)ccc21	4.1	.	4.5	.	.	.
CCn1c(SCC(=O)c2ccccc2)nc2c(c1=O)SC(C)C2 (stereo unspecified)	11.5*	13.9	1.9	9.1	-4.4	-0.4
Cc1cccc(NC(=O)CSc2ncnc3sc4c(c23)CCCC4)c1	0.0	.	1.3	.	.	.
COc1ccc(-c2csc(N3C(=O)CNC3=S)n2)cc1	6.0	-5.0	3.8	1.5	.	.
COc1ccc(C(=O)NC(=S)Nc2cccc(NC(=O)c3ccco3)c2)cc1[N+](=O)[O-]	13.2*	-4.5	5.0	7.0	-0.6	1.3
CCOC(=O)N1CCN(C(=O)CN(c2ccc(OC)cc2)S(C)(=O)=O)CC1	6.2	-5.3	11.2*	-4.7	0.0	0.1
O=S1(=O)CCN(C2CCCCCC2)CC1	-1.2	-5.3	1.6	-1.5	.	.
CCC(CC)NC(=O)C1CCN(c2ccc(S(=O)(=O)N3CCOCC3)cc2[N+](=O)[O-])CC1	1.7	-9.6	-7.3	1.0	.	.
O=C(O)/C(=C\c1cccc(F)c1)c1ccc(S(=O)(=O)N2CCCCC2)s1	-5.2	-7.6	-5.5	-1.2	.	.
CCOC(=O)N1CCN(C(=O)c2ccc(N(Cc3ccc(C)cc3)S(C)(=O)=O)cc2)CC1	11.7*	-0.3	10.2	1.2	-6.4	-6.4
O=C(Nc1ccc(F)cc1)Nc1cccnc1Cl	12.7*	-2.1	-2.8	-11.1	-8.6	-2.1
SMILES	PLC-gamma1 inh	FAS-TE inh	PLCb3 inh	Cardio protect	PLCg1 ctr	PLCbeta3 conf
COc1ccc(C(=O)N[C@H](C(=O)NCc2ccc(C)cc2)C(C)C)cc1	-0.7	4.9	-6.2	0.6	.	.
CC(=O)Nc1ccc(N(C(=O)c2ccco2)C(C(=O)NC2CCCC2)c2ccncc2)cc1 (stereo unspecified)	2.6	-7.6	-1.1	1.0	.	.
Clc1ccc(-c2c[n+](Cc3ccc(Cl)cc3Cl)c3n2CCCCC3)cc1	11.1*	11.4	5.6	-10.7	-2.2	-0.2
COC(=O)c1ccc(CSc2nnc(N)s2)cc1	0.4	-6.2	-0.8	-2.9	.	.
Nc1ncnc2c1ncn2[C@@H]1O[C@H](COP(=O)(O)OP(=O)(O)OP(=O)(O)O)[C@@H](O)[C@H]1O	39.5*	-1.4	1.1	13.5	54.4*	1.2
COc1ccc(N2CCN(C(=O)C(=O)c3c[nH]c4ccccc34)CC2)cc1	9.8*	-9.6	-2.1	-5.1	-4.4	-1.2
CC(=O)N[C@@H]1C=C[C@@H](CC(=O)NCc2ccc(Cl)cc2)O[C@@H]1CO	0.5	.	-1.8	.	.	.
CCCCCCOc1ccc(C(=O)O)cc1C#N	9.8*	-8.2	-5.0	0.7	-4.4	-4.0
O=S1(=O)c2c(cccc2N2CCC[C@H]2CO)O[C@H]2CCN1C2	0.8	.	-2.3	.	.	.
O=C(C(=O)N1CCC(Cc2ccccc2)CC1)c1ccccc1	3.4	.	8.2	.	.	.
CCOc1ccccc1NC(=O)C1CCCN1C(=O)c1cccs1 (stereo unspecified)	10.2*	-5.4	-1.7	7.6	-6.7	-1.6
Cc1cccc(C2(c3cccc(C)c3)OC(=O)c3ccccc32)c1	14.2*	28.1	8.6	-30.2	-2.5	-2.7
CCOc1ccc(S(=O)(=O)N(C)c2ccc(OCC(=O)N3CCOCC3)cc2)cc1	9.8*	-5.0	3.0	-0.9	-4.9	-1.5
O=C(C[C@H]1CC[C@H]2[C@@H](COC[C@@H](O)CN2C(=O)c2cnccn2)O1)NCc1ccc(Oc2ccccc2)cc1	1.9	.	11.0*	.	-6.1	0.1
CCOC(=O)C(NC(=O)c1ccccc1F)(Nc1cc(C)on1)C(F)(F)F (stereo unspecified)	5.0	-6.6	12.1*	-3.0	-2.0	-1.8
C/C(=N\NC(=O)CSc1nnc(C)s1)c1ccc(O)cc1	9.9*	-6.9	10.1	-0.6	0.0	-1.5
O=C(/C=C/c1ccc([N+](=O)[O-])cc1)NCCc1ccc(F)cc1	-0.1	23.0	4.5	-12.9	.	.
S=C1NC[C@H](Cc2ccccc2)N1CC1CCN(CCCC2CCCCC2)CC1	3.4	.	3.3	.	.	.
CC1CCN(S(=O)(=O)c2ccc3c(c2)N(CC(=O)NCCCN2C(C)CCCC2C)C(=O)CO3)CC1 (stereo unspecified)	10.7*	-7.8	-6.2	-4.6	-6.4	-1.8
COC(=O)[C@]12C[C@H](CC(=O)NCc3ccc(C)o3)C(=O)N(Cc3ccc4c(c3)OCO4)C1=C[C@H](C(C)C)O[C@@H]2C1CC1	-0.3	.	-1.2	.	.	.
Cc1ccc(C(=O)Oc2coc(CSc3nnc(NC(=O)C4CC4)s3)cc2=O)cc1C	10.7*	4.3	8.0	-5.4	0.7	1.4
CCCCCCCCS(=O)C1CCS(=O)(=O)C1 (stereo unspecified)	-3.3	6.9	-0.8	0.3	.	.
CCn1cc(C(=O)N2CCc3ccccc32)c(=O)c2cc(S(=O)(=O)N(C)C3CCCCC3)ccc21	10.5*	17.1	5.4	63.2*	-2.7	-4.4
COCCN(CCOC)C(=O)[C@H](CCc1ccccc1)NC(=O)[C@H]1O[C@@H](n2cnc3c(N)ncnc32)[C@H](O)[C@@H]1O	1.2	.	0.8	.	.	.

Assay outcomes: PubChem, several laboratories
